± gives the standard deviation.

This note sets out measurements from the supplement of paper PMC7866885, “A novel bicyclic 2,4-diaminopyrimidine inhibitor of Streptococcus suis dihydrofolate reductase” (PeerJ, 2021).

For this experiment, the system named is Streptococcus suis P1/7. The experiment can be described thus: percent growth relative to DMSO control; higher = less growth inhibition. To be noted: 10 µM; incubation time 18 h. The protocol: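 CLSI broth microdilution: 5x10^4 CFU of Streptococcus suis (strain P1/7 or HE06) incubated with 10 µM Pathogen Box compound in cation-adjusted Mueller Hinton broth, 37 °C, 5% CO2, 18 h. Growth read as OD600 and expressed as percent of the DMSO-treated control (100%); mean ± SD of three independent experiments.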
As to `CC1CC1C(=O)NC1CCN(CC2(c3ccccc3)CCCCC2)CC1` (stereo not drawn), the percent growth was 71.1 ± 43%.
Then `COc1cc(OC)cc(C(=O)NCC2Cc3cc(Cl)cc(-c4ccncc4)c3O2)c1` (stereo not drawn), with 65.4 ± 25%; and `O=C(NC1CCCCC1)N1CCN(Cc2ccc3c(c2)OCO3)CC1`, with 52.2 ± 38%; and `Cc1cccc(Cn2ccc(NC(=O)c3ccc4c(c3)OCO4)n2)c1`, with 102 ± 23%.
With `Cc1ccccc1CN1CCC(O)(c2ccc(Cl)c(C(F)(F)F)c2)CC1`, the percent growth came to 102 ± 50%.
Then `O=C(Nc1cnc2ccccc2c1)c1cccc(-n2cnnn2)c1`, with 106 ± 28%; and `N#Cc1nc(-c2ccccc2)oc1S(=O)(=O)c1ccc(Cl)cc1`, with 85.2 ± 19%.
Then `COc1cccc(OC)c1C(=O)Nc1ccc(Cl)c(-c2nc3ccccc3s2)c1`, with 119 ± 45%.
Then `Cc1noc(C)c1C(=O)N1CCCC(c2[nH]c3c(C)cccc3c2-c2ccncc2)C1` (stereo not drawn), with 90.5 ± 20%.
Regarding `CCc1ccc([C@@H]2C[C@H](C(F)(F)F)n3ncc(C(=O)NCc4ccc(OC)cc4)c3N2)cc1`, the percent growth was 75.4 ± 5.3%.
The result for `O=C(NCCc1c[nH]c2ccccc12)c1cc2ccccc2oc1=O` reads 74.1 ± 8.7%; that for `CCc1c(C)nc(-n2nc(C)cc2NC(=O)c2ccccc2SC)[nH]c1=O`, 1.97 ± 3.8%.
The result for `c1ccc(-c2nc(NC3CCCCC3)cc(C3CC3)n2)nc1` reads 0.494 ± 1.2%; that for `Cc1cc(O)nc(-n2nc(C)cc2C)n1`, 2.28 ± 2.3%.
Regarding `NC(CC(=O)c1ccc(Cl)cc1Cl)C(Cl)(Cl)Cl` (stereo not drawn), the percent growth stood at 23.2 ± 36%.
Take `CC(C)C(C(=O)Nc1ccc(S(=O)(=O)N(C)C)cc1)c1ccc(Cl)cc1` (stereo not drawn): the percent growth stood at 86 ± 22%.
The result for `CCCn1nnc(NC(=O)COc2ccc(C3CCCCC3)cc2)n1` reads 85.9 ± 12%; that for `O=C(C1CCCCC1)N1CC(=O)N2CCc3ccccc3C2C1` (stereo not drawn), 102 ± 18%; that for `O=C(Nc1cccc(Cl)c1)c1cnc(N2CCN(c3ccncc3)CC2)c(Cl)c1`, 20.4 ± 12%.
The result for `CCOc1ccc2cc(-c3nn(CC4CCN(C)CC4)c4ncnc(N)c34)ccc2c1` reads 99.3 ± 11%; that for `CC(=O)N1CCc2cc3nc(C)cc(C)c3cc21`, 91.7 ± 27%.
Turning to `FC(F)(F)c1cnc(Sc2nnc(-c3ccncc3)o2)c(Cl)c1`, the percent growth amounted to 67.2 ± 20%.
Then `O=C(Nc1nc(-c2ccccn2)cs1)C1CC1c1ccccc1F` (stereo not drawn), with 2.29 ± 3.7%.
Turning to `Cc1nc(-c2ccccn2)nc(N2CCC(Cc3ccccc3)C2)c1Cl` (stereo not drawn), the percent growth was -0.158 ± 0.27%.
Take `COc1cc(CN2CCC3(C=Cc4ccccc43)CC2)cc2c1OCO2`: the percent growth worked out at 83.9 ± 5.5%.
The result for `C[C@H](c1ccc2c(c1)CCCC2)N(C)c1ncc2c(N)nc(N)nc2n1` reads 76.6 ± 18%; that for `CN1CCN(c2nccc3nc(-c4ccc(F)c(F)c4)[nH]c23)CC1`, 68.8 ± 13%.
The result for `COc1ccc(-c2onc(C(F)(F)F)c2-c2ccc(Cl)cc2)c(O)c1` reads 19.4 ± 34%.
Take `Nc1ncc(-c2cn[nH]c2)cc1-c1nc2cc(Cl)cnc2[nH]1`: the percent growth was 74 ± 15%.
The result for `CCCn1c(NC(=O)c2ccc3ccccc3n2)nc2ccccc21` reads 0.618 ± 1.5%; that for `O=C(C1CCN(c2nnnn2-c2ccccc2)CC1)N1CCc2ccccc2C1`, 62.4 ± 21%.
Turning to `COc1cccc(CC(=O)N2CCC(n3c(C)nc4ccc(F)cc43)CC2)c1`, the percent growth was 65.2 ± 15%.
Then `CCN(CC)C(=O)N1CCN(C)CC1`, with 91.1 ± 17%; and `N=C(N)Nc1ccc(-c2ccc(-c3ccc(N=C(N)N)c(Cl)c3)o2)cc1Cl`, with 53.1 ± 27%.
Then `COc1ccc(-c2nc(-c3cccc(NC(=O)Cc4ccc(F)cc4)c3)no2)cc1OC`, with 102 ± 57%; and `c1ccc(Oc2ccc(-c3cc(N4CCOCC4)[nH]n3)cc2)cc1`, with 61.7 ± 32%; and `O=C(NCCc1ccn(-c2ccccc2)n1)C1CCCCC1`, with 95 ± 23%.
The result for `N=C(N)c1ccc(OCCCCCOc2ccc(C(=N)N)cc2)cc1` reads 37.1 ± 32%.
